Nine compounds from PubChem BioAssay AID588474 (The Scripps Research Institute Molecular Screening Center, 2011) can be followed below.

The source made the active and inactive calls.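 The calls were made as follows: active = inhibition of at least 75% in the gel-based probe competition assay; inactive = inhibition below 75%.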

The target of this test is Platelet-activating factor acetylhydrolase (Mus musculus) (UniProt Q60963). Put plainly: mouse pPAFAH inhibitors, late-stage follow-up, orthogonal assay, biochemical, gel-based competitive ABPP, fluorescence (AID 588474). The following applies: recombinant mouse pPAFAH, FP-Rh fluorescence, at 5 µM, stronger effect = higher value.
Chain of Platelet-activating factor acetylhydrolase (Mus musculus) (Q60963 whole entry, looked up): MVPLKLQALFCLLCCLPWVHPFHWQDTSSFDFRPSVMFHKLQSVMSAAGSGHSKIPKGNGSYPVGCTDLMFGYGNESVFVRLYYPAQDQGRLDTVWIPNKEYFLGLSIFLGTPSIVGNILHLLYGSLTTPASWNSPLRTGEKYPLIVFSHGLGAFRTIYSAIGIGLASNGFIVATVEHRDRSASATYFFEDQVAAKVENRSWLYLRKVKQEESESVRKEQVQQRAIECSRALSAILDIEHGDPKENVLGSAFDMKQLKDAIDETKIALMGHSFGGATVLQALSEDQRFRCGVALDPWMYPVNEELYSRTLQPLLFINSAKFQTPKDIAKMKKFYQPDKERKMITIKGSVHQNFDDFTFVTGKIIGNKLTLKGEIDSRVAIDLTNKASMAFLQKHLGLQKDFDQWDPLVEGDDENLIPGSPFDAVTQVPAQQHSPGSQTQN
As for `CN1C[C@H](CNC(=O)OCc2ccccc2)C[C@@H]2c3cccc4c3c(cn4C)C[C@H]21`, the inhibition was 15% (inactive).
On to `O=C(Oc1ccc([N+](=O)[O-])cc1)N1CCC(N2CCCCC2)CC1`, for which the inhibition is 84% (active).
With `N#Cc1ccccc1Cn1cc(C(=O)c2cccs2)c2ccccc21`, the inhibition is 44% (inactive).
Next, `O=C(c1cccs1)c1cn(Cc2ccccc2Cl)c2ccccc12`: 43% (inactive); `NCCc1ccc(S(=O)(=O)F)cc1`: 16% (inactive); `N#Cc1ccccc1Cn1cc(C(=O)c2ccccc2F)c2ccccc21`: 8% (inactive).
The value for `O=C(c1ccco1)c1cn(Cc2ccccc2Cl)c2ccccc12` was 9% (inactive); that for `Cc1cc(C(=O)CS(=O)(=O)c2ccccc2)cc(C)c1OC(=O)N(C)C` was 36% (inactive).
`CN(C)C(=O)Oc1noc2cc(Cl)ccc12`: the inhibition was 99% (active).

A word on the inhibition: it is the relative decrease from the control value, in per cent.
